NadD inh: inhibitors of S. aureus NadD, primary screen, biochemical, colorimetric, uHTS; purified NadD enzyme, colorimetric absorbance read-out; Nicotinate-nucleotide adenylyltransferase NadD (Staphylococcus aureus N315); hit rate 0.78% among 360,000; AID 602399, 2012; inhibition, % at 20 µM; in the data active means inhibition above about 26%
MPTP inh: mitochondrial permeability transition pore inhibitors, primary screen, biochemical, isolated mouse mitochondria, absorbance. Ca2+ swelling absorbance, 30 min. inhibition, % at 10 µM. hit rate 1.4% among 360,000;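 active means inhibition of 50% or more, scaled per plate between neutral and stimulator controls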
TAG inh: inhibitors of triacylglycerol accumulation, primary screen, cell-based, uHTS, fluorescence, H9c2; H9c2 cells, Nile Red lipid (TAG) fluorescence; cells loaded with 200 µM oleic acid; inhibition, % at 12.5 µM; hit rate 0.66% among 230,000;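 active means pattern-corrected inhibition of lipid staining of at least 50% with the nuclear-stain viability signal not falling by more than 50%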
aDG glyco up: activators of alpha-DG glycosylation, primary screen, uHTS, Pro5-aDG cells, AlphaScreen; alpha-DG glycosylation AlphaScreen (IIH6); 0% Pro5, 100% B10-LARGE cell signal; activation, % at 10 µM; hit rate 0.22% among 360,000;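 active means activation of at least 8% versus controls, or a plate z-score of at least 8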;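 further: Pro5 are CHO cells carrying HIG-tagged alpha-DG that lacks glycosylation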
MPTP counter: fluorescence retest of MPTP screen hits in isolated mitochondria, single concentration. shares compounds with MPTP inh. membrane potential, Rhodamine 123 fluorescence. inhibition, % at 10 µM. hit rate 78% among 5,000. AID 624504, 2012; in the data active means inhibition above about 22%
MPTP swell DR: mitochondrial permeability transition pore inhibitors, dose response, biochemical, absorbance, uHTS hits; shares compounds with MPTP inh; isolated mitochondria swelling; IC50, µM; hit rate 58% among 780; AID 651561, 2012; in the data active means IC50 below about 20 µM
MPTP cs DR: fluorescent counter-screen in isolated mitochondria, dose response, counter-screen for MPTP inhibitor project, biochemical, fluorescence, uHTS hits; AID 651564, 2012; hit rate 49% among 780; IC50, µM; isolated mitochondria counterscreen, fluorescence read-out; shares compounds with MPTP inh; in the data active means IC50 below about 80 µM
Numbers stand for hits; i = inactive; nt = not tested or not shown. The list is not random: actives were taken first. Their share in the collection is about 2.7%.

SMILES | NadD inh | MPTP inh | TAG inh | aDG glyco up | MPTP counter | others
Cc1ccccc1C(=O)N1CCC[C@@H]1C(=O)N1CCC[C@H]1C(=O)NCc1ccncc1 | i | i | nt | i | nt
O=C(Nc1ccc(Br)cc1)c1cccc(S(=O)(=O)Nc2cnc3ccccc3c2)c1 | i | 107.7 | nt | i | 74.5
CCCCCCCCC(c1nc2cc(C)c(C)cc2[nH]1)n1c(=O)c(-c2ccccc2Br)nc2ccccc21 (configuration not stated) | i | i | nt | i | nt
Cc1cc(/C=C2\SC(=S)N(C)C2=O)c(C)n1-c1cccc(O)c1 | i | 66.4 | i | i | 65.7
CC(=O)c1c(C)[nH]c(C(=O)OCC(=O)Nc2cc(Cl)ccc2[N+](=O)[O-])c1C | i | 94.5 | i | i | 82.2
O=C1N=C(N2CCN(c3ccccc3)CC2)S/C1=C\c1ccco1 | i | i | nt | i | nt
Cc1cc(C)cc(-n2cccc2/C=C2/C(=N)N3C(=NC2=O)SN=C3S(C)(=O)=O)c1 | i | 62.7 | i | i | 49.6
O=C(CSc1nnc(-c2c[nH]c3ccccc23)n1C1CC1)NC1CCS(=O)(=O)C1 (configuration not stated) | i | i | i | i | nt
CC(=O)c1cccc(NC(=O)C2CCCN2S(=O)(=O)c2cccs2)c1 (configuration not stated) | i | i | i | i | nt
Clc1cccc(Nc2ncnc3ccc(Br)cc23)c1 | i | 90.7 | nt | i | 73.5
CC(=O)N(C)c1ccc(NC(=O)Nc2ccc(Cl)cc2)cc1 | i | 55.9 | i | i | 78.2
N#C/C(=C/c1ccc(Sc2nc3ccccc3[nH]2)o1)c1ccccc1F | i | 96 | nt | i | 83
Cc1ccc(Nc2nc3nonc3[nH]c2=O)cc1C | i | 69.4 | i | i | 101.7
COc1ccc(/C=C/c2nc(-c3ccccc3O)n(-c3ccccc3)n2)cc1 | i | i | nt | i | nt
Cc1ccccc1NC(=O)CSc1nc2[nH]c(=O)cc(O)c2s1 | i | i | i | i | nt
Cc1ccc(COn2c(-c3ccc(Cl)cc3)nc3ccc([N+](=O)[O-])cc32)cc1 | i | 88.2 | i | i | 83.9
FC(F)(F)c1cccc(NC(=S)N(CCCN2CCCC2)Cc2cccn2Cc2ccc(Cl)cc2)c1 | i | i | i | i | nt
CCN(CC)CCCNc1ccc(-c2nnc(-c3ccc(OCC(C)C)cc3)o2)cn1 | i | 90.8 | nt | i | i
CCOC(=O)Cc1csc(NC(=O)Nc2ccc(OC(F)(F)F)cc2)n1 | i | 84.0 | i | i | 68.1
O=C(C1=NN[C@@H]2C(=O)N(Cc3ccccc3)C(=O)[C@H]12)c1ccc([N+](=O)[O-])cc1 | i | i | i | i | nt
N#C/C(=C\c1ccc(-c2ccccc2C(=O)O)o1)c1nc2ccccc2[nH]1 | i | i | nt | i | nt
CO[C@H]1CN(C)C(=O)c2cc(NC(=O)c3ccccc3)ccc2OC[C@H](C)NC[C@@H]1C | nt | i | nt | i | nt
O=C(/C=C/[C@H]1O[C@@H](n2ccc(=O)[nH]c2=O)[C@H](O)[C@@H]1O)N1CCN(Cc2ccc(F)cc2)CC1 | i | i | nt | i | nt
O=C(CSc1nc(-c2cccs2)cc(C(F)(F)F)n1)Nc1cc(OCC(F)(F)C(F)F)cc([N+](=O)[O-])c1 | i | 93 | nt | i | 80
COCCn1cc(-c2csc(N)n2)c2ccccc21 | i | i | nt | i | nt
SMILES | NadD inh | MPTP inh | TAG inh | aDG glyco up | MPTP counter | others
CCOc1ccccc1N1CCN(C(=O)Nc2ccc(F)c(Cl)c2)CC1 | i | 88 | i | i | 93
C#CCOCCOCCOCCNc1nc(N2CCN(C(=O)[C@H](CCCCN)n3cc(CN)nn3)CC2)nc(N2CCN(C(=O)[C@H](CCCCN)n3cc([C@@H](N)[C@H](C)CC)nn3)CC2)n1 | i | 88 | i | i | i | MPTP swell DR=6.4;MPTP cs DR=65
CCN(Cc1ccccc1)S(=O)(=O)c1ccc(C(=O)N(CCCN(C)C)c2nc3ccc(F)cc3s2)cc1 | i | i | i | i | nt
Oc1ccc(-c2nccc(-c3ccccn3)n2)cc1 | i | i | nt | i | nt
Cc1cc(=O)[nH]c(SCC(=O)Nc2ccc(F)cc2)c1C#N | i | i | nt | i | nt
CCN1CCN(C(=O)CCc2nnc3ccc(N4CCC5(CC4)OCCO5)nn23)CC1 | i | i | nt | i | nt
CCCNc1c(NS(=O)(=O)c2cccs2)c(=O)oc2ccccc12 | i | i | nt | i | nt

Assay outcomes (PubChem)
